A selection: hits, their analogues and other compounds. The true share with any hit is near 19%.
HT1080 IDH1KD tx: kills HT-1080 cells with IDH1 knockdown; Potency, µM (doses to about 46.1 µM), actives largely listed as cytotoxic; hit rate 2% among 360,000; HT-1080 IDH1 knockdown viability, ATP luminescence, 48 h; AID 686971
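Viability of IDH1-knockdown HT-1080 fibrosarcoma cells was assessed by CellTiter-Glo after 48 h at 37 °C with titrated compound; concentration-effect curves were classified by fit quality and response size.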
TDP1 cell CPT: DT40-hTDP1 cell growth loss with CPT | chicken DT40 Tdp1-/-;hTDP1 cells + 20 nM CPT, ATP luminescence, 48 h | Potency, µM (highest dose often 46.2 µM), most hits filed as inhibitors | hit rate 12% among 420,000; note: nearly all actives have a fitted effect of over 55% in size
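Cell growth measured by CellTiter-Glo luminescence after a minimum 48 h, 37 C compound exposure with 20 nM CPT in Tdp1-knockout DT40 cells stably expressing hTDP1, seeded 400/well; qHTS titration format.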
HT1080NT lethal: kills 2HG-producing HT-1080-NT fibrosarcoma cells; HT-1080-NT fibrosarcoma viability, CellTiter-Glo ATP luminescence, 48 h; Potency, µM (highest dose often 46.1 µM), usual class: cytotoxic; AID 686970; hit rate 1.6% among 360,000;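 note: NT is the 2HG producing partner of a matched IDH1 knockdown line; nearly all actives have a fitted effect of over 55% in size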
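Luminescent CellTiter-Glo readout after 48 hours of compound exposure at 37 degrees C defined viability of HT-1080-NT cells. Activity was normalized to DMSO wells and cell-free media wells; concentration-response curves were fitted and assigned curve classes.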
IL-1B inflam inh: blocks inflammasome-driven IL-1 beta release; THP-1 LPS/ATP IL-1B secretion, AlphaLISA, 16 h; active compounds read low; activity change, % at 57.5 µM; hit rate 4.7% among 360,000; AID 743279; in the data active = activity change below about -50%; inconclusive = mostly about -30% to -49%
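THP-1 cells pretreated 1 hr with compounds (up to 57.5 uM final), then stimulated with LPS (250 ng/mL final) plus ATP (1.25 mM final); secreted IL-1B measured by AlphaLISA after 16 hr, decreased signal indicating inhibition.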
ELG1 repair inh: inhibitors of ELG1-dependent DNA repair in HEK293T cells. HEK293T ELG1-luciferase reporter, luminescence, 16 h; DNA damage induced by 5-fluorouridine. Potency, µM (titrated, usually from 46.1 µM), usual class: inhibitors. hit rate 2.3% among 330,000; note: nearly all actives have a fitted effect of over 55% in size
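DMSO vehicle served as the neutral condition. Each well held 2,000 cells given 5-fluorouridine plus compound; after 16 hr at 37 °C/5% CO2, ONE-Glo was added and luciferase measured 30 min later.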
DT40 TDP1 no CPT: qHTS for Inhibitors of human tyrosyl-DNA phosphodiesterase 1 (TDP1): qHTS in cells in absence of CPT; DT40 Tdp1-/- hTDP1 cells, no CPT, ATP luminescence, 48 h; Potency, µM (series often up to 46.2 µM), usual class: inhibitors; hit rate 15% among 420,000; AID 686978, 2013; note: nearly all actives have a fitted effect of over 55% in size
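Readout: luminescence from CellTiter-Glo after 30 min in the dark at RT. Cells: DT40 Tdp1-/- with stable hTDP1, 400/well. Exposure: compounds alone, ≥48 hr, 37 °C.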
Hits are given with their value; – = inactive; ? = inconclusive; · = not tested or not shown; [ ] = dose if it differs, or a comment. Unless noted, calls come from the whole dose curve; as a rule, active = well fitted curve in the direction sought with a large enough effect; inconclusive = small, poorly fitted or top-dose-only effect, or another doubt; inactive = no such curve, though single readings can be large; an effect the other way counts as inactive or inconclusive.

SMILES	HT1080 IDH1KD tx	TDP1 cell CPT	HT1080NT lethal	IL-1B inflam inh	ELG1 repair inh	DT40 TDP1 no CPT
O=C(CCSc1ccccc1)N1CCN(c2ccccc2)CC1	–	?	–	–	?	?
CC(C)CN(C(=O)COC(=O)Cc1ccc(Cl)cc1)c1c(N)n(Cc2ccccc2)c(=O)[nH]c1=O	23µM	?	26µM	–	–	?
COc1ccc2nc3cccc(OC)c3nc2c1	–	?	–	–	?	?
CC(=O)N1CCN(Cc2nc3ccc(Cl)cc3n2CCO)CC1	–	–	–	–	–	–
CC(C)C(=O)Nc1cccc(COc2cccc(CN(Cc3ccccc3)C(=O)OC(C)(C)C)c2)c1	–	?	–	–	·	?
COc1ccccc1CC(=O)Nc1ccc(S(=O)(=O)N2CC(C)CC(C)C2)cc1 (centres undefined)	–	–	–	–	?	–
CC(=O)c1cc(F)c(N2CCN(C(=O)C(C)(C)C)CC2)cc1C	–	20.6µM	–	–	–	20.6µM
CCN(CC(=O)Nc1ccc(NC(C)=O)cc1)C(=O)c1cc(-c2ccccc2Cl)nc2ccccc12	–	?	?	–	·	15µM
CC(=O)N1CCN(C(=O)c2[nH]c(C(F)(F)F)nc2-c2ccccc2)CC1	–	–	–	–	·	–
CCC(=O)N/N=C(\C)CC(=O)Nc1ccc2c(c1)OCCO2	–	–	–	–	?	–
COc1cc2oc(=O)cc(-c3ccc(-c4ccc(C)cc4)cc3)c2c(OC)c1OC	–	?	–	–	–	?
O=C(Nc1cc(S(=O)(=O)N2CCOCC2)ccc1N1CCCC1)c1ccccc1F	–	–	–	–	·	–
COC(=O)c1cc2occc2n1CC(=O)Nc1ccc(C(C)C)cc1	·	?	·	·	·	–
Cc1cc(C)n(-c2ccc3cccc(NS(C)(=O)=O)c3n2)n1	?	5.17µM	?	–	–	5.8µM
CCOc1ccccc1NC(=O)c1cc(-c2ccccn2)nc2ccccc12	–	20.6µM	–	?	?	10.3µM
O=C(CCSc1ccc(Cl)cc1)N1CCN(c2ccc(O)cc2)CC1	?	–	?	–	8.2µM	–
Cc1cc(OCC(=O)O/N=C(\N)c2ccccc2)ccc1Br	–	–	?	–	?	–
CCCS(=O)(=O)NCc1c(C)ncc2c1CCN(C(=O)/C=C/c1cccc(Cl)c1)C2	·	–[9.04 µM]	·	·	·	–
O=c1c2ccccc2nnn1CSc1nc2ccccc2c(=O)n1Cc1ccco1	–	23µM	–	–	–	21µM
Cc1nc(N)c(C#N)c(-c2ccccc2)c1C	–	–	–	–	–	?
N#C/C(=C/c1ccc(N2CCCC2)c([N+](=O)[O-])c1)c1nc2ccccc2[nH]1	–	13µM	–	–	?	15µM
O=C(N/C(=C\c1cccc([N+](=O)[O-])c1)C(=O)N(CCO)CCO)c1ccco1	–	–	–	-51	–	–
COc1ccc(OC)c(NC(=O)Nc2ccc(O)c3ccccc23)c1	?	2.6µM	?	–	·	4.6µM
O=C(Nc1ccncc1)Nc1ccc(Cl)cc1Cl	–	18µM	–	·	–	?
COc1ccccc1C1CCCN1Cc1nc(-c2ccc(C)s2)oc1C (centres undefined)	?	18.4µM	–	–	?	?
SMILES	HT1080 IDH1KD tx	TDP1 cell CPT	HT1080NT lethal	IL-1B inflam inh	ELG1 repair inh	DT40 TDP1 no CPT
CCc1ccccc1NC(=O)c1cnc2sc(N3CCOCC3)nn2c1=O	·	–	·	·	·	–
CC(C)(C)OC(=O)NN1CC(=O)N2Cc3[nH]c4ccccc4c3C[C@H]2C1=O	–	–	–	–	–	–
Cc1cc(O)ccc1N=Cc1c(C(F)(F)F)[nH][nH]c1=O	–	23µM	–	–	?	10µM
COc1cc(C)c(NC(=O)COc2ccc3c(c2)CCC3)cc1OC	–	23µM	–	–	–	?
CCn1cc2nc(SCc3ccccc3)n(Cc3ccc(C)cc3)c(=O)c2n1	·	16.4µM	·	·	·	10.3µM
CC(=O)c1ccc(-c2cccc(-c3nc4ccccn4c3NC3CCCCC3)c2)cc1	?	23.1µM	?	-65.5	3.55µM	14.6µM
CCOC(=O)C(C(=O)OCC)C1OC(=O)c2cc3c(cc21)C(=O)OC3C(C(=O)OCC)C(=O)OCC (centres undefined)	?	?	?	-97.7	–	–
Fc1cccc(CN2CCN(c3nc4nonc4nc3NC3CC3)CC2)c1	–	–	–	–	–	23.1µM
COc1ccc(C(=O)CCN2CCCC(C)C2)cc1 (centres undefined)	–	23.1µM	?	–	–	?
O=C(CN1CCC(C(O)(c2ccccc2)c2ccccc2)CC1)Nc1ccccc1	?	21µM	?	-55	?	16µM
COc1ccc(C(O)c2nc(-c3ccccc3OC)cs2)cc1 (centres undefined)	–	?	–	–	·	?
Cc1ccc(-c2cc(C(=O)NCCCN3CCCC3)c3ccccc3n2)cc1C	?	?	?	-73	?	29µM
CCn1nc(C)c(CN2CCC(C(=O)Nc3cccc(-c4cccc(Cl)c4)c3)CC2)c1C	?	?	–	–	–	?
CC(/C=C/c1ccc(N(C)C)cc1)=N/N=C1/NC(=O)CC(C(=O)Nc2ccc(Cl)cc2)S1 (centres undefined)	16.4µM	–	?	–	?	–
CCOC(=O)c1c(NCc2ccccc2)n[nH]c1C	–	–	–	–	–	–
COc1ccc(-c2cnc(C(O)c3ccc(CN4CCCCC4)cc3)[nH]2)cc1 (centres undefined)	–	–	–	–	·	–
COc1cc(/C=C/C(=O)OC(C)C(=O)c2ccccc2)cc(OC)c1OC (centres undefined)	–	21µM	–	–	?	15µM
CCOc1ccc(C(C)(C)C)cc1S(=O)(=O)n1nc(C)cc1C	–	?	–	–	–	11µM
Cc1ccc(NC(=O)CSc2nc3ccccc3n2CC(=O)N2CCC(C)CC2)cc1C	·	?	·	·	·	18µM
Cc1nnc(SCc2cccc3ccccc23)s1	–	–	–	·	?	?
Cc1sc(NC(=O)c2ccco2)c(C(Nc2ccccn2)c2ccccc2)c1C (centres undefined)	–	–	–	-50.8	?	?
Cc1cccnc1C(NC(=O)C1CCN(Cc2ccc3ccccc3n2)CC1)c1ccc(Cl)cc1 (centres undefined)	?	?	?	?	·	16.4µM
O=C(Nc1cccc(C(=O)N2CCOCC2)c1)C1CCCC1	–	–	–	–	·	–
Cn1nc(C2CC2)cc1NC(=O)C1(C)CCN1C(=O)Cc1ccc(-c2ccccc2)cc1 (centres undefined)	–	21µM	–	–	·	21µM
O=C(Cn1c(O)c(N=NC(=O)c2ccncc2)c2ccccc21)Nc1ccccc1	–	–	–	–	–	–
